# In article PMC4336329 (PLoS ONE, 2015):
# Among all 310,000 compounds or so, about 14,000 (4.5%) showed an effect of 50% or more. Effects have a minus sign here. Only a selection was taken, and strong results are over-represented in it overall.
# Molecular target: human ether-à-go-go-related gene (hERG) potassium channel (human, UniProt Q12809)
# Assay: primary screen, population patch clamp on CHO cells stably expressing hERG; higher = less effect of the substance
# 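Also: peak tail current of the secondary pulse compared with the same well before compound.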
# human ether-à-go-go-related gene (hERG) potassium channel, sequence (Q12809 whole entry, looked up): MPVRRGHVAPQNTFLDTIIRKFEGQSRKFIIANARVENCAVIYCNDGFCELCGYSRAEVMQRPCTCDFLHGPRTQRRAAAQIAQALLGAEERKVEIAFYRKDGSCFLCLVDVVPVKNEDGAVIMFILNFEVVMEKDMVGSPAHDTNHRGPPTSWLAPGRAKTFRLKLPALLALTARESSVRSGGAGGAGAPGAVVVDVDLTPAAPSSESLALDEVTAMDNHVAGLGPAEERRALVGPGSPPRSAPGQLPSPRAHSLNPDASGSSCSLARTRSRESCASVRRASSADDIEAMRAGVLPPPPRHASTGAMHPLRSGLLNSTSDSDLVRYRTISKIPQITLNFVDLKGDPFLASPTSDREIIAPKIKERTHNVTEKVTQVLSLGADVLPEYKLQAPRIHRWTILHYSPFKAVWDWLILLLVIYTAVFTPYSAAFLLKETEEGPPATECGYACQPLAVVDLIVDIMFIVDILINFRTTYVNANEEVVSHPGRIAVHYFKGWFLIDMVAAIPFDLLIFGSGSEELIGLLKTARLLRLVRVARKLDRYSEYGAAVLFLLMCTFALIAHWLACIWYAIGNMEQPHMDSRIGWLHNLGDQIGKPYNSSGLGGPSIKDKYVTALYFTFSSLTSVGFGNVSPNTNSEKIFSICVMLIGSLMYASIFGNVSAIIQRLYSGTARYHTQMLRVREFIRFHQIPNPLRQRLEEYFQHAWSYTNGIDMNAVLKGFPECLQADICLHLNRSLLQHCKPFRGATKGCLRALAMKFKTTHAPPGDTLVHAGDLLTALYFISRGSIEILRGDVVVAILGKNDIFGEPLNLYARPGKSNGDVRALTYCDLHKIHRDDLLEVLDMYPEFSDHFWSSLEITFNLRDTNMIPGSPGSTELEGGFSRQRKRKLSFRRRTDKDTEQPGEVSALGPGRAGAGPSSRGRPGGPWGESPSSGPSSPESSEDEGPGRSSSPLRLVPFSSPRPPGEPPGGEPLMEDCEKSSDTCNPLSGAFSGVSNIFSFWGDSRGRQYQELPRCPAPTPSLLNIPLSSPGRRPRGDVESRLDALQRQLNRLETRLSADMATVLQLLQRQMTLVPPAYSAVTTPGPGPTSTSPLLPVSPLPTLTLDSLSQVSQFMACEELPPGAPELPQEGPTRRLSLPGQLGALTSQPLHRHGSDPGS
row,SMILES,"hERG current change (%, negative = inhibition) at 10uM [%]"
1,Cc1cc(C)c(C)c(S(=O)(=O)Nc2ccccc2C(=O)NCCCN2CCOCC2)c1C,-88.5
2,O=C(NCc1ccncc1)C1CCN(S(=O)(=O)Cc2ccccc2)CC1,-10.4
3,CC(=O)Nc1nc(-c2cccc3ccccc23)cs1,-9.32
4,O=C(CCC(=O)N1CCOc2ccccc21)NCCCc1ccccc1,-17.5
5,CCCCn1c(N)c(N(CCOC)C(=O)c2c(CC)noc2C)c(=O)[nH]c1=O,19.9
6,CC(C)OCC1CC(CC(=O)Nc2ccc([N+](=O)[O-])cc2)C(=O)O1 (stereo not shown),-34.1
7,O=C(CSc1nc2c(c(=O)n1-c1ccc(Cl)cc1)SCC2)NCC1CCCO1 (stereo not shown),-34.5
8,O=C(OCC(=O)N1CCCC1=O)c1nc(Cl)c(Cl)c(Cl)c1Cl,-60.4
9,Br.Cn1c(=N)n(CC(=O)O)c2ccccc21,-5.99
10,Cc1cccc(-c2nc3ccccc3c(=O)n2NC(=O)c2ccc([N+](=O)[O-])c(C)c2)c1,14.5
11,COc1cccc(CN2CCC(C(=O)N3CCN(Cc4ccc5c(c4)OCO5)CC3)CC2)c1OC,-39.5
12,COc1cccc(CN2CCN(Cc3ccc(O)c(OC)c3)CC2CCO)c1 (stereo not shown),-5.76
13,COc1ccccc1OCC(=O)Nc1ccccc1C(=O)NC1CC1,-8.86
14,CS(=O)(=O)Nc1ccc(C(=O)NCCc2ccccc2)cc1,-69.6
15,O=C(CSc1nnc(-c2ccncc2)o1)Nc1ccccc1C(F)(F)F,-0.412
16,COc1ccc(-c2cc(C(F)(F)F)nc(N3CCCCCC3)n2)cc1,2.13
17,OCCCNc1nc(-c2ccccc2)c2cc(Cl)ccc2n1,3.04
18,O=C(COC(=O)c1ccccc1O)Nc1cc(S(=O)(=O)N2CCCCCC2)ccc1Cl,-9
19,CC(C)(C)c1ccc(O)c(N)c1,8.01
20,Cc1ccccc1NC(=O)c1csc2c1CCCC2,-20.9
21,CCN1CCN(c2cc(C)c3cc(NC(=S)N(C)Cc4ccccc4)ccc3n2)CC1,-77.7
22,COc1ccc(N2CCN(CCCNC(=O)C3CCCN(S(=O)(=O)c4c(C)n[nH]c4C)C3)CC2)cc1 (stereo not shown),8.03

row,SMILES,"hERG current change (%, negative = inhibition) at 10uM [%]"
1,CC(C)n1cnc2c(Nc3ccc(F)c(Cl)c3)nc(NCCO)nc21,-39
2,COc1cccc2cc(C(=O)C3=C(O)C(=O)N(c4cc(C)on4)C3c3cccs3)oc12 (stereo not shown),22.9
3,Cc1ccc(C(=O)NC(=S)NCCCN2CCOCC2)cc1,-7.43
4,CCN1CCCC1CNC(=O)c1ccc(Sc2ccc(F)cc2)c([N+](=O)[O-])c1 (stereo not shown),-66.5
5,CN1CCc2nc3ccc(F)cc3c(C(N)=O)c2C1.Cl,-4.4
6,COC(=O)c1cc(C(=O)OC)cc(-n2c(C)cc(C(=O)CC#N)c2C)c1,-31.2
7,CCOC(=O)C1CCN(C(=O)CCc2c(C)nc3cc(-c4ccccc4)nn3c2C)CC1,-78.5
8,NC(=O)C1CCN(S(=O)(=O)Cc2ccccc2Cl)CC1,14.8
9,Cc1cc2oc(=O)cc(CN3CCN(C/C=C/c4ccccc4)CC3)c2cc1O,-80.9
10,COc1ccc2c(Cl)c(-c3nnc4n3CCCCC4)sc2c1,-51.2
11,COc1cc2c(cc1NC(=O)CSc1nnc(COc3ccc(Cl)cc3)n1C)oc1ccccc12,6.05
12,O=C(NS(=O)(=O)Nc1ccccn1)c1c[nH]c2ccccc12,15.4
13,CC(CN(C)Cc1ccccc1)OC(=O)c1cccs1.Cl (stereo not shown),-10.5
14,O=C(Nc1cccc(Cl)c1)Nc1cnccn1,29.1
15,CCOc1ccccc1N1CC(C(=O)Nc2ccc(S(=O)(=O)N3CCCCC3)cc2)CC1=O (stereo not shown),-3.91
16,Cc1cc(C)cc(C(=O)NC(CC(N)=O)c2ccc(NC3CCCC3)c([N+](=O)[O-])c2)c1 (stereo not shown),13.2
17,O=C(NCc1cccnc1)Nc1cccc(Cl)c1,15
18,CCCCCC(=O)N1CCN(CCN=CC2=C(O)CC(c3ccc(OC)cc3)CC2=O)CC1 (stereo not shown),-74.1
19,Cc1ccc(S(=O)(=O)N2CCOCC2)cc1C(=O)N(C)CCOc1ccc(Cl)cc1,-64
20,CCOC(=O)c1cnc2ccc(OC)cc2c1Nc1ccc2c(c1)OCCO2,1.43
21,O=C1NC(=O)C(=Cc2csc3ccccc23)C(=O)N1,7.68
22,CCc1ccc(OCC(=O)Nc2ccc(S(=O)(=O)N3CCCC3)cc2)c(Br)c1,-4.25

row,SMILES,"hERG current change (%, negative = inhibition) at 10uM [%]"
1,Fc1ccc(CNCCC(Cc2ccccc2)c2ccco2)cc1 (stereo not shown),-54.3
2,CCCC(=O)Nc1nnc(SCC(=O)NCc2cccs2)s1,8.39
3,CCOP(=O)(OCC)C(NC(=O)c1cccs1)c1ccccc1 (stereo not shown),23.5
4,COc1ccc(N2CCc3c(C)nc4c(OC)cccc4c32)cc1,-73.5
5,O=C(NCCNC(=O)c1ccccc1Br)c1ccccc1Br,8.51
6,Fc1ccc(-[n+]2nc(Nc3ccccc3)sc2-c2cccc(Cl)c2Cl)cc1.[Cl-],8
7,COc1ccc(CCN(C(=O)c2ccc(F)cc2)C2=CC3CCC(C2)N3C)cc1OC.Cl (stereo not shown),-46.6
8,OC(COc1cc(Cl)c(Cl)cc1Cl)CN1CCN(c2ncccn2)CC1 (stereo not shown),-11.3
9,Cn1cccc1Cc1nnc(SCC(=O)Nc2ccc(F)cc2F)n1-c1ccc(F)cc1,-40.9
10,COc1ccccc1CNC(=O)c1ccc(-c2ccccc2Cl)o1,4.13
11,Nc1ncc(Br)cc1S(=O)(=O)NCCC(=O)N1CCN(c2ccccc2)CC1,-8.45
12,CCOC(=O)Nc1ccc2c(c1)N(C(=O)CN(C)C)c1ccccc1CC2.Cl,-7.94
13,N#Cc1cccc(S(=O)(=O)Nc2c(NC3CCCCC3)c3ccccc3oc2=O)c1,-53.9
14,CCOC(=O)N1CCC(N2CC34C=CC(O3)C(C(=O)Nc3ccc(OCC)cc3)C4C2=O)CC1 (stereo not shown),-18.7
15,Cc1cc(C)c2c(N)c(C(=O)c3cccc(Cl)c3)sc2n1,1.67
16,CCn1nc(C(=O)N2CCc3ccccc3C2)c2ccccc2c1=O,-13.6
17,O=c1nc2ccccc2c(NS(=O)(=O)c2ccccc2)n1-c1ccccc1,2.7
18,Cc1ccccc1C(=O)N1CCC(C(=O)N(C)CCOc2ccccc2)CC1,9.06
19,Cn1cnnc1SCc1ccc(C(=O)N/N=C/c2cccs2)cc1,4.87
20,CCCN1CCC(=O)N([C@H](COc2ccccc2)Cc2ccccc2)CC1,-68.1
21,NC(=S)N/N=C/c1ccc(C23CC4CC(CC(C4)C2)C3)cc1,23.2
22,CCn1c(SCC(=O)NCCc2ccccc2)nc2c(c1=O)SC(C)C2 (stereo not shown),5.03

row,SMILES,"hERG current change (%, negative = inhibition) at 10uM [%]"
1,Cc1onc(-c2c(Cl)cccc2Cl)c1C(=O)NC(=S)N1CCOCC1,6
2,COc1ccccc1CNC(=O)C1CCCN(S(C)(=O)=O)C1 (stereo not shown),9.4
3,C=CCNC(=O)c1ccccc1NC(=O)C1COc2ccccc2O1 (stereo not shown),4.92
4,CCCn1c(NCc2ccc3c(c2)OCO3)nc2ccccc21,12.6
5,CNC(=O)CSCCn1c(SCC(=O)NC)nc2ccccc2c1=O,13.1
6,O=C(CN1CCC(n2nnc3cc(C(F)(F)F)ccc32)CC1)NCc1cccs1,-74.5
7,COC(=O)c1ccccc1NC(=O)c1ccc(NS(C)(=O)=O)cc1,-36.1
8,Fc1ccccc1Nc1ncnc2c1nnn2Cc1ccccc1,-20
9,CC(=O)c1ccc(N2CCN(C(=O)c3ccc(NC4=NC5CS(=O)(=O)CC5S4)cc3)CC2)cc1 (stereo not shown),-1.77
10,CCN1CCN(c2c(Cl)cccc2NC(=O)c2ccc([N+](=O)[O-])cc2)CC1,-72
11,COc1ccccc1N1CCN(C(=O)CCn2c(=O)[nH]c3ccsc3c2=O)CC1,8.71
12,CC(=O)N1CCN(c2ccccc2NC(=O)c2ccc3ccccc3c2)CC1,-61.9
13,OC1(c2ccc(F)cc2)CN(c2ccccc2)C2=[N+]1CCS2.[Br-] (stereo not shown),-13.9
14,Cl.Cn1c(=N)n(CC(O)c2ccccc2)c2ccccc21 (stereo not shown),-26.3
15,O=[N+]([O-])c1cc(-c2nc3nc4ccccc4nc3n2CCc2ccccc2)cc([N+](=O)[O-])c1,3.97
16,O=[N+]([O-])c1cccc(CSC2=NCCN2S(=O)(=O)c2ccccc2)c1,-6.78
17,COc1ccccc1CNC(=O)Cn1ccc2cc(S(=O)(=O)N3CCCC3)ccc21,-3.32
18,OCC1OC(n2cnc3ccccc32)CC1O (stereo not shown),10.8
19,O=C(CN1CCN(C(=O)c2ccccc2F)CC1)Nc1ccc(Br)cc1,-64.6
20,O=C(CCS(=O)(=O)c1cccc2nonc12)NCCc1ccccc1Cl,-7.38
21,CC(=O)OCCCCCCCCCCC[N+]1(C)CCCCC1.[I-],-7.49
22,COc1cccc(CN2CCN(S(=O)(=O)c3ccccc3)CC2)c1OC,-4.11
